Data on 107 compounds can be found in ChEMBL document CHEMBL4513216, “Probing the Open Global Health Chemical Diversity Library for Multistage-Active Starting Points for Next-Generation Antimalarials” (ACS Infect Dis, 2020).

About 8,600 (12%) of roughly 69,000 compounds showed an effect of 50% or more. The list comes from a sample in which strong results are over-represented; it also holds similar structures and randomly drawn compounds.

This test concerns Plasmodium berghei. Briefly: Screen against P. berghei liver stage (PbLuc), transformed with Luciferase, at 10uM. It counts as functional, HepG2. The conditions noted are these: tested at 10 uM.
For the compound `Cc1cc2[nH]c(=O)oc2cc1S(=O)(=O)N1CCCC(N(C)C)CC1` (configuration not stated), the INHIBITION came out at 11.6%.
For `CC(=O)N1CC2(CCN(C(=O)N(C)C)CC2)c2cc(C)ccc21` the value was 37.8%.
For `CN(C)c1cccc(CNC(=O)Nc2cc(C#N)ccc2Cl)n1`, the INHIBITION was found to be 15.8%.
For `CCCS(=O)(=O)CC(=O)N1CCCC1c1noc(C2CC2)n1` (configuration not stated) the value was 97.2%; for `FC(F)(F)c1cccc(OC2CCN(Cc3ccccn3)CC2)c1`, 40.7%.
For `CC(=O)Nc1nc2c(s1)C1(CCN(C)CC1)Nc1ccccc1S2` the value was 10%; for `Cc1ccc(S(=O)(=O)N2C[C@H]3C[C@H](NC(=O)C(C)C)[C@H]3C2)cc1`, 19.6%; for `CCC(=O)N1C[C@@H]2CCN(c3cnccn3)C[C@@H]2C1`, -18.4%.
Consider `O=C(CC[C@@H]1CCCN2CCCC[C@H]12)N1CCC(c2nnc[nH]2)CC1`, for which the INHIBITION was found to be -9.8%.
For `Cc1cccc2c1cnn2CCCNC(=O)c1cnn(C)c1` the value was -17.2%.
For `Cc1cc(C2NC(=O)CN2Cc2ccc(Br)cc2)cc(C)c1O` (configuration not stated) the value was 60.4%; for `COc1cc(N2CCCC(c3ncc[nH]3)C2)ncn1` (configuration not stated), 28.4%.
In the case of `Cc1noc(C)c1C[S+]([O-])Cc1cn2cccc(C)c2n1` (configuration not stated), the INHIBITION was -41.7%.
For `CC(NC(=O)CCC1CCCCC1)c1nnc2n1CCC2` (configuration not stated) the value was -31.8%; for `CN(CC(=O)N(C)C1CCCCC1)C1CCc2ccccc21` (configuration not stated), 37.2%.
Turning to `CN(C)C(=O)C1CN(Cc2cccs2)CCN(S(C)(=O)=O)C1` (configuration not stated), the INHIBITION was 32.8%.
For the compound `CNC(=O)CCc1cc(C2CCNCC2)nc(C)n1`, the INHIBITION came out at 27.8%.
For `Cc1nn2c(N3CCC(O)C3)cc(-c3ccccc3)nc2c1C` (configuration not stated) the value was 38.5%; for `c1cc2c(cc1CSCc1noc(C3CC3)n1)OCCO2`, 74.3%; for `O=C(O)c1c(-c2ccncc2)ncc2c1CCN(CC1CCOC1)C2` (configuration not stated), 34.9%.
For `COc1ccc(-c2cc(C3CC3)c(C#N)c(N)n2)cc1F`, the INHIBITION came to -60.9%.
Take `O=C(C[S+]([O-])Cc1ccc(F)cc1Cl)N1CCc2sccc2C1` (configuration not stated): the INHIBITION stood at -3.96%.
In the case of `Cn1cc(NCCOc2ccc(F)cc2)cn1`, the INHIBITION was 8.09%.
Take `Cn1nnc2c1CCN(C(=O)C1CC1)C2COCCN1CCCC1` (configuration not stated): the INHIBITION came out at -6.23%.
For `CCOC(=O)CC(C)Nc1nc(C2CCCC2)nc2c1cnn2C` (configuration not stated) the value was 61%; for `CCN1CCO[C@@H]2CN(C(=O)c3cocn3)C[C@@H]2C1`, 18.7%.
For `O=C(NCCn1nc(-n2cncn2)ccc1=O)c1ccc(F)cc1F` the value was 7.77%; for `O=C(CC1CCCC1)N1CCC2(CC1)[C@H](O)C[C@@H]2O`, 33.4%; for `Cc1nc(CN2CC3(CCN(c4ncccn4)C3)CC2=O)cs1` (configuration not stated), 18.2%.
For `O=C(NCCc1coc(-c2ccccc2)n1)NC1CC1` the value was 44.1%; for `O=C1NC[C@H]2CN(Cc3ccnc4ccccc34)CCN12`, -12.1%; for `CN(Cc1csc(-c2cccs2)n1)C(=O)CCn1ccccc1=O`, -33%.
As to `COc1ccc(CN2CCC3(CC(C(=O)NCC(C)C)=NO3)C2)cc1` (configuration not stated), the INHIBITION turned out to be 78.2%.
For `COC(C)(C)CC(C)NCc1cn2ccccc2n1` (configuration not stated), the INHIBITION was 8.38%.
For `CC(CN1CCC(c2ccccc2)CC1)n1cnc2ccccc21` (configuration not stated) the value was 56.2%; for `CNC(=O)C1CN(C(=O)COc2ccccc2)Cc2cn(C)nc21` (configuration not stated), 42.6%; for `c1cc(-c2c[nH]c([C@@H]3COCCN3Cc3ncc[nH]3)n2)ccn1`, 54.7%.
For `COC[C@]1(O)CCN(C(=O)c2cccc(CN(C)C)c2)CC1(C)C` the value was 54.7%.
Turning to `Cn1ncc2c(NCCOCc3ccccc3)nc(C3CCCC3)nc21`, the INHIBITION came out at 71.2%.
Take `CC(C)CN1CCc2[nH]cnc2C12CCN(C(=O)c1cc[nH]n1)CC2`: the INHIBITION is 48.5%.
For `CN(C)c1cc(C(=O)NC2(c3cccc(F)c3)CCOCC2)ccn1` the value was 27.5%; for `CN1CCN(Cc2noc(CC3CCc4ccccc43)n2)CC1` (configuration not stated), 42.1%.
With `CCNC(=O)[C@@H]1C[C@H](N)CN1Cc1ccc2cccc(Cl)c2n1`, the INHIBITION is given as 35.4%.
Consider `CC1(NC(=O)Cc2cccs2)CCS(=O)(=O)C1` (configuration not stated), for which the INHIBITION was determined as 43.1%.
For `CC(=O)N1CCCC(c2nc(N(C)C)ncc2-c2cccc(F)c2)C1` (configuration not stated) the value was 74.9%.
For the compound `CCc1ccc(C(COC)NC(=O)c2ccc(NC(C)=O)cc2)o1` (configuration not stated), the INHIBITION stood at 18.4%.
For the compound `CCOc1cc(F)ccc1NC1CCN(CC(F)(F)F)C1=O` (configuration not stated), the INHIBITION came out at -6.51%.
For `Cc1cnn(C2CN(CC(=O)NCCc3c[nH]c4ccccc34)C2)c1`, the INHIBITION amounted to 10%.
For `CCN(CC)C(=O)C1CCC2(CCNCC2)CO1` (configuration not stated) the value was 2.79%; for `CSCC(C)(O)CNS(=O)(=O)c1ccc(Br)cc1` (configuration not stated), -23.5%.
In the case of `CCc1nccn1-c1cncc(C2CCCN2Cc2ccc(F)cc2)n1` (configuration not stated), the INHIBITION was found to be 31.1%.
For `COc1ccc(CN2C[C@@H](N(C)Cc3ccco3)[C@H]3OCCC[C@H]32)cc1` the value was 31.8%; for `Cn1cc(C(=O)Nc2ccc(CC(=O)NCC(F)(F)F)cc2)nn1`, 50.5%; for `CCc1ccsc1C(=O)N1CCN(CC(C)(C)O)CC1`, -13.5%.
For `C[C@H]1C(=O)NC[C@H]2CN(Cc3cccc(F)c3)C[C@H]21` the value was 23.5%.
In the case of `CC(C)c1noc(C[S+]([O-])CC(=O)Nc2ccc(F)c(F)c2)n1` (configuration not stated), the INHIBITION was 51.3%.
For `CCNC(=O)C1CCCN(c2ccc(C#N)cc2C(F)(F)F)C1` (configuration not stated) the value was 26.3%; for `COc1cccc(C(CO)NC(=O)Cc2ccc(F)c(Br)c2)c1` (configuration not stated), 22.6%; for `C[C@@H]1CN(C(=O)[C@H]2CCCO2)C[C@]12CCN(c1ccsc1)C2=O`, 49.7%.
For `COc1ccc(OC)c(NC(=O)c2c(C)cn(C)c2CC(=O)O)c1` the value was 29%.
For `CN(Cc1ccccn1)CC1CCCN1c1cccnn1` (configuration not stated) the value was -8.11%; for `CNS(=O)(=O)c1ccc(CCC(=O)NCc2cccc(OC)c2)cc1`, -74.6%.
Regarding `Cc1cnn(CC2CN(CCCc3nc4ccccc4o3)CCO2)c1` (configuration not stated), the INHIBITION is reported as -12.1%.
For `COc1ccnc(N2CCN(C(C)c3nc(C)no3)CC2)n1` (configuration not stated), the INHIBITION is listed as 22.6%.
Regarding `CN1N=C(C(=O)NCCc2csc(-c3ccccc3)n2)CCC1=O`, the INHIBITION is given as 4.95%.
As to `CC(C)=CCN1C[C@@H]2CC[C@H]1CN(C(=O)c1ccc(S(N)(=O)=O)cc1)C2`, the INHIBITION is reported as 39.4%.
Take `CCSc1cccc(NCc2cccnc2)c1`: the INHIBITION is 85.2%.
In the case of `Cc1cc(C)n(CC2CN(CC(=O)NC3CCCCC3)CCO2)n1` (configuration not stated), the INHIBITION turned out to be 8.64%.
On to `CCc1ccc(C(=O)N2CCN(CC(O)c3ccccc3)CC2)o1` (configuration not stated), for which the INHIBITION is listed as 37.9%.
With `CN1CCCC(CCC(=O)N2CCc3onc(C(=O)N(C)C)c3C2)C1` (configuration not stated), the INHIBITION is on record as 12%.
On to `Cc1nc(CN2CCO[C@@H]3CN(Cc4nccs4)C[C@@H]3C2)cs1`, for which the INHIBITION was found to be 3.69%.
For `CCc1nnc2n1CCN(C(=O)c1ccc(C)c(S(N)(=O)=O)c1)C2` the value was 36.8%; for `Clc1ccc(CNc2cnn(CCN3CCOCC3)c2)cc1Cl`, 56%; for `O=c1ccc2c(n1Cc1cccnc1)CCN(C1CCOC1)CC2` (configuration not stated), 39.4%.
In the case of `Cc1csc2c(N3CCC(NCCCc4cnn(C)c4)CC3)ncnc12`, the INHIBITION is listed as 31.6%.
For `CC(C)NC(=O)Cn1cc(-c2ccccc2)cn1` the value was -16.7%; for `CCOC(=O)N1CCN(C(=O)c2cc(OCC)c3ccoc3c2)CC1`, 58.2%; for `COC[C@]1(O)CCN(Cc2ccc(N(C)C)nc2)CC1(C)C`, 22.6%.
On to `CNS(=O)(=O)CCCN(C)Cc1cc(C)ccc1OC`, for which the INHIBITION stood at 59.1%.
In the case of `O=C(c1ccccc1N1CCOCC1)N1CCCC(n2ccnc2)C1` (configuration not stated), the INHIBITION turned out to be 22.1%.
Take `CNc1cc2c(nn1)CCN(C(=O)c1cc(C)no1)C2`: the INHIBITION amounted to -65.3%.
For the compound `Cc1nc(C)n(C2CCCN(C(=O)c3ccc4nccn4c3)C2)n1` (configuration not stated), the INHIBITION is 20.8%.
For `Cc1nn(C)cc1NC(=O)CN1CCC(Oc2cnccn2)CC1` the value was -2.09%; for `Cn1cc(CC2CC(=O)N(Cc3ccc(OC(F)F)cc3)C2=O)cn1` (configuration not stated), 16.6%.
Take `O[C@H]1CN(Cc2cc3ccccc3o2)CC[C@@]12CCCO2`: the INHIBITION was found to be 15.9%.
In the case of `CCC(=O)NC1CCN(c2cccc(OC(F)(F)F)c2)C1=O` (configuration not stated), the INHIBITION is 40.6%.
For `CCc1c(C)nc(N)nc1NCCSCc1[nH]cnc1C` the value was 69.4%; for `CCC(C)CNC(=O)[C@@H]1CCCN1c1nccc(Nc2ccccc2)n1` (some centres not stated), 13.5%.
For `c1cnnc(N2CCCC(NCc3nc(-c4ccsc4)no3)C2)c1` (configuration not stated) the value was 59.3%; for `CCN(CC)c1ncc(Cl)c(C(=O)NC2CC2)n1`, 57.3%; for `CCCN1CCN(Cc2cccc(OC)c2)[C@H]2CS(=O)(=O)C[C@H]21`, 53.2%.
For `CCc1oc2ccc(NS(C)(=O)=O)cc2c1C(=O)OC`, the INHIBITION was 12.8%.
For `N#Cc1cccc(C(=O)N2CCc3c(COCC4CC4)cncc3C2)c1` the value was 18.7%; for `COc1ccc(C[C@H]2CN(c3nnc(C)s3)CC[C@@H]2OC)cc1`, -3.83%.
For `CCn1ccc2ccnc(CC3CN(C(=O)c4cnco4)C3)c21` the value was 1.62%.
For `OCc1cc2ccccc2nc1NCC1(O)CCC1` the value was 58.2%; for `C1CCC(NCC2(N3CCOCC3)CCSC2)C1` (configuration not stated), 30.8%; for `CC[C@@H](C)[C@@H](N)C(=O)Nc1cccc(-c2cnc(N(C)CCO)nc2)c1`, 8.53%.
Turning to `O=C(NCCCN1CCOCC1)c1cccc(OCc2ccccc2)c1`, the INHIBITION was 30%.
Turning to `COc1cccc(CC2CN(C3CCN(C(C)=O)CC3)CCO2)c1` (configuration not stated), the INHIBITION was 1.81%.
Take `Cc1ccc(N2CCN(C(=O)C3CN(C)C(=O)N3)CC2=O)cc1` (configuration not stated): the INHIBITION is 17.8%.
As to `Cc1cc(C(=O)N2CCC(O)(Cn3c(C)cc4ccncc43)CC2)on1`, the INHIBITION is listed as 9.05%.
For `CNCc1n[nH]c(=O)n1CC1CCCCC1` the value was 23.9%; for `COc1c(CNCc2ccc(CN(C)C)cc2)c(C)nn1C`, -15.8%; for `CN(C)Cc1cccc(-c2cccnc2C(=O)NCc2cn(C)cn2)c1`, 51%.
For `Cc1ccc(CN2C[C@H]3OC(=O)N(Cc4ccccn4)[C@H]3C2)o1` the value was 22.9%; for `CCCN(CCC)c1ncc(S(=O)(=O)c2ccccc2)c(N)n1`, 52.4%.
